Results: PubChem BioAssay (NCATS)
Records with an inconclusive call do not appear. Active and inactive are the calls of the source. Calls follow the shape of the dose curve; as a rule, active = well fitted inhibition curve with a large enough effect; inconclusive = small, poorly fitted or top-dose-only effect; inactive = flat fitted curve, though single readings scatter. Bridge positions count the residues as written; N and C are the ends. Square brackets hold non-standard residues; d marks the D form. Peptide text beside a SMILES is read from it. * marks the point of attachment. Ileψ(thiazoline)Cys = CC[C@H](C)[C@H](N)C1=N[C@H](C(=O)*)CS1; d(aIle) = CC[C@H](C)[C@@H](N)C(=O)O; dOrn = NCCC[C@@H](N)C(=O)O

test system: PC49; assay: qHTS profiling for inhibitors of Plasmodium falciparum proliferation (AID 504749); also: nearly all actives have a fitted effect of over 60% in size;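 as to activity, negative = inhibition: 0% = DMSO vehicle and full inhibition = artemisinin control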; details: P. falciparum in erythrocytes, SYBR Green DNA, 72 h; series mostly up to 12.8 µM; activity, negative = inhibition: at the top concentration
Outline: (§1)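 Three-day growth assay of blood-stage parasites in erythrocytes (0.3% parasitemia, 2.5% hematocrit) at 37 C, 5% CO2, quantified by SYBR Green DNA staining after overnight detergent lysis.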
Potency is read from the fitted curve at half-maximal effect.

Row | Compound | activity, negative = inhibition | Potency
1 | C[C@@H]1C[C@H]2[C@@H]3C[C@H](F)C4=CC(=O)C=C[C@@]4(C)[C@]3(F)[C@H](O)C[C@]2(C)[C@@]1(O)C(=O)CO | 16.7% (inactive) | 
2 | C[C@H](O)Cn1cnc2c1c(=O)n(C)c(=O)n2C | 8.38% (inactive) | 
3 | CCCCC[C@H](O)/C=C\[C@@H]1[C@H](O)CC(=O)[C@@H]1CCCCCCC(=O)O | 15.4% (inactive) | 
4 | CC(=C(CCOP(=O)(O)O)SC(=O)c1ccccc1)N(C=O)Cc1cnc(C)nc1N | 10.8% (inactive) | 
5 | NC[C@@H]1O[C@@H](O[C@H]2[C@H](O)[C@H](O[C@@H]3O[C@H](CO)[C@@H](O)[C@H](N)[C@@H]3O)[C@@H](N)C[C@H]2N)[C@H](N)C[C@@H]1O | 18% (inactive) | 
6 | CCc1c(C)[nH]c2c1C(=O)[C@H](CN1CCOCC1)CC2 | 8.23% (inactive) | 
7 | C=C1c2c(Cl)ccc(O)c2C(O)=C2C(=O)[C@@]3(O)C(O)=C(C(N)=O)C(=O)[C@@H](N(C)C)[C@@H]3[C@@H](O)[C@H]12 | 2.46% (inactive) | 
8 | CC[C@H](C)[C@H](N)C1=N[C@H](C(=O)N[C@@H](CC(C)C)C(=O)N[C@@H](CCC(=O)O)C(=O)N[C@@H](C(=O)N[C@H]2CCCCNC(=O)[C@@H](CC(N)=O)NC(=O)[C@@H](CC(=O)O)NC(=O)[C@@H](Cc3cnc[nH]3)NC(=O)[C@@H](Cc3ccccc3)NC(=O)[C@@H]([C@@H](C)CC)NC(=O)[C@@H](CCCN)NC2=O)[C@@H](C)CC)CS1 ({Ileψ(thiazoline)Cys}-LE[d(aIle)]K[dOrn][d(aIle)][dF][dH][dD][dN]; lactam 4-C) | 10.6% (inactive) | 
9 | O=C(N/N=C\c1ccc([N+](=O)[O-])o1)c1ccc(O)cc1 |  | 2.24 µM (active)
10 | CCOC(=O)O[C@@H](C)OC(=O)[C@@H]1N2C(=O)[C@@H](NC(=O)[C@@H](N)c3ccccc3)[C@H]2SC1(C)C | 3.58% (inactive) | 
11 | Cc1cccc(CN2CCN([C@@H](c3ccccc3)c3ccc(Cl)cc3)CC2)c1 | 23.5% (inactive) | 
12 | Cc1ccsc1/C=C\C1=NCCCN1C | 0.334% (inactive) | 
13 | O=C(O)COCCN1CCN([C@@H](c2ccccc2)c2ccc(Cl)cc2)CC1 | 15.2% (inactive) | 
14 | C#C[C@]1(O)CC[C@@H]2[C@H]3CCC4=CCCC[C@@H]4[C@@H]3CC[C@@]21C | 20.4% (inactive) | 
15 | CC1(C)[C@@H](OC(=O)CCC(=O)O)CC[C@@]2(C)[C@H]1CC[C@@]1(C)[C@H]2C(=O)C=C2[C@H]3C[C@](C)(C(=O)O)CC[C@]3(C)CC[C@@]21C | 9.07% (inactive) | 
16 | C[C@H](CCC(=O)O)[C@H]1CC[C@@H]2[C@@H]3[C@@H](O)C[C@H]4C[C@@H](O)CC[C@@]4(C)[C@H]3CC[C@@]21C | 17.7% (inactive) | 
17 | CN1CCO[C@H](c2ccccc2)c2ccccc2C1 | -7.91% (inactive) | 

test system: SC27B; assay: as above; details: P. falciparum in erythrocytes, SYBR Green DNA, 72 h; series mostly up to 12.8 µM; activity, negative = inhibition: at the top concentration
Outline: as §1

Row | Compound | activity, negative = inhibition | Potency
18 | C[C@@H]1C[C@H]2[C@@H]3C[C@H](F)C4=CC(=O)C=C[C@@]4(C)[C@]3(F)[C@H](O)C[C@]2(C)[C@@]1(O)C(=O)CO | 3.71% (inactive) | 
19 | C[C@H](O)Cn1cnc2c1c(=O)n(C)c(=O)n2C | 5.27% (inactive) | 
20 | CCCCC[C@H](O)/C=C\[C@@H]1[C@H](O)CC(=O)[C@@H]1CCCCCCC(=O)O | -0.0232% (inactive) | 
21 | CC(=C(CCOP(=O)(O)O)SC(=O)c1ccccc1)N(C=O)Cc1cnc(C)nc1N | 0.0573% (inactive) | 
22 | NC[C@@H]1O[C@@H](O[C@H]2[C@H](O)[C@H](O[C@@H]3O[C@H](CO)[C@@H](O)[C@H](N)[C@@H]3O)[C@@H](N)C[C@H]2N)[C@H](N)C[C@@H]1O | 1.35% (inactive) | 
23 | CCc1c(C)[nH]c2c1C(=O)[C@H](CN1CCOCC1)CC2 | 2.34% (inactive) | 
24 | O=C(N/N=C\c1ccc([N+](=O)[O-])o1)c1ccc(O)cc1 |  | 3.55 µM (active)
25 | C[C@@H](CNC1CCCCC1)OC(=O)c1ccccc1 |  | 3.55 µM (active)
26 | CCOC(=O)O[C@@H](C)OC(=O)[C@@H]1N2C(=O)[C@@H](NC(=O)[C@@H](N)c3ccccc3)[C@H]2SC1(C)C | 0.855% (inactive) | 
27 | Cc1ccsc1/C=C\C1=NCCCN1C | 1.37% (inactive) | 
28 | O=C(O)COCCN1CCN([C@@H](c2ccccc2)c2ccc(Cl)cc2)CC1 | 1.39% (inactive) | 
29 | C#C[C@]1(O)CC[C@@H]2[C@H]3CCC4=CCCC[C@@H]4[C@@H]3CC[C@@]21C | 2.47% (inactive) | 
30 | CC1(C)[C@@H](OC(=O)CCC(=O)O)CC[C@@]2(C)[C@H]1CC[C@@]1(C)[C@H]2C(=O)C=C2[C@H]3C[C@](C)(C(=O)O)CC[C@]3(C)CC[C@@]21C | 1.95% (inactive) | 
31 | CN1CCO[C@H](c2ccccc2)c2ccccc2C1 | -22% (inactive) | 

test system: TAB109; assay: as above; details: P. falciparum in erythrocytes, SYBR Green DNA, 72 h; series mostly up to 12.8 µM; activity, negative = inhibition: at the top concentration
Outline: as §1

Row | Compound | activity, negative = inhibition | Potency
32 | C[C@@H]1C[C@H]2[C@@H]3C[C@H](F)C4=CC(=O)C=C[C@@]4(C)[C@]3(F)[C@H](O)C[C@]2(C)[C@@]1(O)C(=O)CO | 3.86% (inactive) | 
33 | C[C@H](O)Cn1cnc2c1c(=O)n(C)c(=O)n2C | 13.8% (inactive) | 
34 | CCCCC[C@H](O)/C=C\[C@@H]1[C@H](O)CC(=O)[C@@H]1CCCCCCC(=O)O | -8.79% (inactive) | 
35 | CC(=C(CCOP(=O)(O)O)SC(=O)c1ccccc1)N(C=O)Cc1cnc(C)nc1N | 6.85% (inactive) | 
36 | NC[C@@H]1O[C@@H](O[C@H]2[C@H](O)[C@H](O[C@@H]3O[C@H](CO)[C@@H](O)[C@H](N)[C@@H]3O)[C@@H](N)C[C@H]2N)[C@H](N)C[C@@H]1O | 4.89% (inactive) | 
37 | CCc1c(C)[nH]c2c1C(=O)[C@H](CN1CCOCC1)CC2 | -1.45% (inactive) | 
38 | CC[C@H](C)[C@H](N)C1=N[C@H](C(=O)N[C@@H](CC(C)C)C(=O)N[C@@H](CCC(=O)O)C(=O)N[C@@H](C(=O)N[C@H]2CCCCNC(=O)[C@@H](CC(N)=O)NC(=O)[C@@H](CC(=O)O)NC(=O)[C@@H](Cc3cnc[nH]3)NC(=O)[C@@H](Cc3ccccc3)NC(=O)[C@@H]([C@@H](C)CC)NC(=O)[C@@H](CCCN)NC2=O)[C@@H](C)CC)CS1 ({Ileψ(thiazoline)Cys}-LE[d(aIle)]K[dOrn][d(aIle)][dF][dH][dD][dN]; lactam 4-C) | -0.357% (inactive) | 
39 | O=C(N/N=C\c1ccc([N+](=O)[O-])o1)c1ccc(O)cc1 |  | 2.24 µM (active)
40 | C[C@@H](CNC1CCCCC1)OC(=O)c1ccccc1 |  | 3.55 µM (active)
41 | CCOC(=O)O[C@@H](C)OC(=O)[C@@H]1N2C(=O)[C@@H](NC(=O)[C@@H](N)c3ccccc3)[C@H]2SC1(C)C | -5.37% (inactive) | 
42 | Cc1ccsc1/C=C\C1=NCCCN1C | 14% (inactive) | 
43 | O=C(O)COCCN1CCN([C@@H](c2ccccc2)c2ccc(Cl)cc2)CC1 | -18.8% (inactive) | 
44 | C#C[C@]1(O)CC[C@@H]2[C@H]3CCC4=CCCC[C@@H]4[C@@H]3CC[C@@]21C | 9.16% (inactive) | 
45 | CC1(C)[C@@H](OC(=O)CCC(=O)O)CC[C@@]2(C)[C@H]1CC[C@@]1(C)[C@H]2C(=O)C=C2[C@H]3C[C@](C)(C(=O)O)CC[C@]3(C)CC[C@@]21C | 11.2% (inactive) | 
46 | C[C@H](CCC(=O)O)[C@H]1CC[C@@H]2[C@@H]3[C@@H](O)C[C@H]4C[C@@H](O)CC[C@@]4(C)[C@H]3CC[C@@]21C | -9.52% (inactive) | 
